Active and inactive are the calls of the source. No rule for the calls is given here.
target: Pantothenate synthetase (Mycobacterium tuberculosis (strain ATCC 25618 / H37Rv)) (UniProt P9WIL5); experiment: Coupled enzyme confirmation of inhibitors against recombinant Mtb PanC (AID 375); details: coupled enzyme assay; at 10 µM, active compounds read high;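 also: 0% = full reaction with vehicle and 100% = no enzyme background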
Sequence (P9WIL5 whole entry, looked up): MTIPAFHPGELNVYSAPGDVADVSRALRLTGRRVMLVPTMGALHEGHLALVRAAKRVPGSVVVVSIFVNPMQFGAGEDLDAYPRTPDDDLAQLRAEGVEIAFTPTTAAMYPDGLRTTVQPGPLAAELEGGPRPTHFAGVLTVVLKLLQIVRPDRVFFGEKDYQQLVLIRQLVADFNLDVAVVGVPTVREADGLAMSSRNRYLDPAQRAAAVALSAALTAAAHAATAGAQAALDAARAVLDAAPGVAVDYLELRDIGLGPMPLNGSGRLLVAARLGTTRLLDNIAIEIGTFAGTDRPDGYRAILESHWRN

Row | Compound | inhibition
1 | COc1cc2c(cc1OC)C(/C(C#N)=N\O)=NC(C)(C)C2 | 2% (inactive)
2 | COc1cccc(CN2CCN(C(=O)c3ccco3)CC2)c1OC | 3% (inactive)
3 | CCC(=O)N1CCN(CCN=CC2=C(O)CC(C)(C)CC2=O)CC1 | 0% (inactive)
4 | CC(C)(C)n1nnnc1C(c1cccs1)N1CCN(Cc2ccccc2)CC1 (stereo not given) | 12% (inactive)
5 | O=C(NCCC1=CCCCC1)C1CCN(S(=O)(=O)c2cnc[nH]2)CC1 | 2% (inactive)
6 | O=C(CSc1ncccn1)NCc1ccccc1 | 0% (inactive)
7 | COC(=O)c1ccc(Oc2nc(NC(C)C)nc(N(C)C)n2)cc1 | 1% (inactive)
8 | C=C(C)CSc1nnc2[nH]c(=O)cc(N)n12 | 0% (inactive)
9 | CCC1C(=O)n2nc(-c3ccccc3)cc2N=C1C (stereo not given) | 0% (inactive)
10 | O=C(NCc1nc2ccccc2[nH]1)c1ccc(Cl)c(S(=O)(=O)N2CCCC2)c1 | 1% (inactive)
11 | Cc1ccc(SCCC(=O)N(C)C)cc1 | 0% (inactive)
12 | CCn1c(CSc2nnc(-c3cccnc3)n2-c2ccccc2C)nc2cc(C(=O)O)ccc21 | 0% (inactive)
13 | COCCn1c(=O)[nH]c2cc(C(=O)NCCCN3CCN(c4ccc(F)cc4)CC3)ccc2c1=O | 0% (inactive)
14 | COc1ccc(N2CCC(CNS(=O)(=O)c3cccc(C(F)(F)F)c3)C2)cc1 (stereo not given) | 5% (inactive)
15 | CCOC(=O)C1(C)NC(c2ccc(OC)c(OC)c2)C2C(=O)N(CC)C(=O)C21 (stereo not given) | 9% (inactive)
16 | CCc1ccc(NC(=O)c2cccnc2)cc1 | 16% (inactive)
17 | CC(=O)c1cccc(NC(=O)NCc2ccco2)c1 | 0% (inactive)
18 | COc1ccccc1C(=O)N1CCN=C1SCc1cccnc1 | 0% (inactive)
19 | O=C(CCC1COc2ccccc2O1)NCC1COc2ccccc2O1 (stereo not given) | 0% (inactive)
20 | COc1ccc2nc3oc(C(=O)N4CCCCC4)cc3cc2c1 | 12% (inactive)

Row | Compound | inhibition
21 | COc1ccc(Cc2nn3c(-c4cc(OC)c(OC)c(OC)c4)nnc3s2)cc1 | 0% (inactive)
22 | CCn1c(NC(=O)c2cccc(Cn3cc(Cl)cn3)c2)nc2ccccc21 | 0% (inactive)
23 | O=C(Cn1nnc(-c2ccc(CN3CCOCC3)cc2)n1)NC1CCCCC1 | 12% (inactive)
24 | COc1ccccc1CN1CC(C(=O)N2CCN(c3ccc(F)cc3)CC2)CC1=O (stereo not given) | 0% (inactive)
25 | Cc1cc(NC(=O)CSc2nc(CCC3CCCC3)nc3ccccc23)no1 | 3% (inactive)
26 | Cc1c(-n2c(CN3C(=O)c4ccccc4C3=O)nc3ccccc3c2=O)c(=O)n(-c2ccccc2)n1C | 0% (inactive)
27 | CCOc1cccc2cc(C(=O)N3CCN(C/C=C/c4ccccc4)CC3)c(=O)oc12 | 0% (inactive)
28 | O=C(Nc1ccccc1C(=O)N1CCOCC1)c1cccc(S(=O)(=O)N2CCCC2)c1 | 0% (inactive)
29 | Cc1cc(C(C)(C)C)cc(C)c1CC1=NCCN1 | 0% (inactive)
30 | COc1ccc(C2C3=C(OC(C)=O)c4ccccc4C3=Nc3c2c(=O)n(C)c(=O)n3C)cc1 (stereo not given) | 2% (inactive)
31 | Cc1ccc(S(=O)(=O)NC(=O)NN2CCCCCC2)cc1 | 4% (inactive)
32 | CCCOc1ccccc1NC(=O)c1c(-c2ccccc2)noc1C | 1% (inactive)
33 | CC(=O)O[C@]1(C(C)=O)CC[C@H]2[C@@H]3C[C@H](C)C4=CC(=O)CC[C@]4(C)[C@H]3CC[C@@]21C | 0% (inactive)
34 | O=C(CCn1c(=O)oc2ccccc21)N1CCN(c2ccccc2Cl)CC1 | 0% (inactive)
35 | Cc1ccc2nc3c(cc2c1)CN(Cc1ccco1)C(=NCC1CCCO1)S3 (stereo not given) | 0% (inactive)
36 | COc1cccc(OC)c1OCCN1CCN(C(=O)c2ccco2)CC1 | 0% (inactive)
37 | Cc1onc(-c2ccccc2)c1C(=O)N1CCOCC1 | 9% (inactive)
38 | CCN(C(=O)c1c(-c2ccccc2)noc1C)c1ccccc1 | 0% (inactive)
39 | COc1ccc(N(CC(=O)N2CCN(Cc3ccc4c(c3)OCO4)CC2)S(C)(=O)=O)cc1OC | 5% (inactive)
40 | COc1cccc2cc(C(=O)OC3CCN(C)CC3)c(=O)oc12 | 9% (inactive)

From PubChem BioAssay
